# Giardia killer – kills Giardia lamblia | Giardia lamblia trophozoite viability | activity change, % at 7.66 µM, hits read low | AID 540267 | 0.15% of 340,000 active; in the data active = activity change below about -80%; inconclusive = between about -30% and that limit;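 note: parasites exposed to compound for two days anaerobically before the ATP read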
#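 Giardia lamblia trophozoites (100 cells/well) were incubated with compounds for 48 h at 37 deg C under anaerobic conditions. Viability was read as ATP content by one-step luminescence after 15-30 min at room temperature.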
# IL1B secr inh – inflammasome signaling inhibition, IL-1 beta readout; THP-1 LPS/ATP IL-1B secretion, AlphaLISA, 16 h; hits give low values; activity change, % at 57.5 µM; 4.7% of 360,000 active; AID 743279; in the data active = activity change below about -50%; inconclusive = mostly about -30% to -49%
#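 Secreted IL-1B measured by AlphaLISA bead assay after 16 h compound exposure of THP-1 cells; compounds (final up to 57.5 uM) added 1 h before LPS (250 ng/mL) and ATP (1.25 mM) stimulation; lower signal means less secretion.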
# DT40 TDP1 CPT – growth inhibition of DT40 Tdp1-/-;hTDP1 cells with camptothecin (screen for TDP1 inhibitors). chicken DT40 Tdp1-/-;hTDP1 cells + 20 nM CPT, ATP luminescence, 48 h. Potency, µM (series often up to 46.2 µM), without a hit: at the highest dose activity change, negative = growth inhibition, actives largely listed as inhibitors. 12% of 420,000 active. AID 686979; note: potency is the fitted concentration of half-maximal effect; nearly all actives have a fitted effect of over 55% in size
#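 Cell growth measured by CellTiter-Glo luminescence after a minimum 48 h, 37 C compound exposure with 20 nM CPT in Tdp1-knockout DT40 cells stably expressing hTDP1, seeded 400/well; qHTS titration format.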
# TDP1 block – TDP1 (human) enzyme inhibition. Potency, µM (top dose mostly 130 µM), for the others: at the top dose activity change, negative = inhibition, most hits filed as inhibitors. 0.28% of 350,000 active. AID 485290. Q9NUW8. recombinant TDP1, AlphaScreen DNA substrate cleavage; note: potency is the fitted concentration of half-maximal effect; nearly all actives have a fitted effect of over 40% in size
# Target sequence (Q9NUW8 whole entry, looked up): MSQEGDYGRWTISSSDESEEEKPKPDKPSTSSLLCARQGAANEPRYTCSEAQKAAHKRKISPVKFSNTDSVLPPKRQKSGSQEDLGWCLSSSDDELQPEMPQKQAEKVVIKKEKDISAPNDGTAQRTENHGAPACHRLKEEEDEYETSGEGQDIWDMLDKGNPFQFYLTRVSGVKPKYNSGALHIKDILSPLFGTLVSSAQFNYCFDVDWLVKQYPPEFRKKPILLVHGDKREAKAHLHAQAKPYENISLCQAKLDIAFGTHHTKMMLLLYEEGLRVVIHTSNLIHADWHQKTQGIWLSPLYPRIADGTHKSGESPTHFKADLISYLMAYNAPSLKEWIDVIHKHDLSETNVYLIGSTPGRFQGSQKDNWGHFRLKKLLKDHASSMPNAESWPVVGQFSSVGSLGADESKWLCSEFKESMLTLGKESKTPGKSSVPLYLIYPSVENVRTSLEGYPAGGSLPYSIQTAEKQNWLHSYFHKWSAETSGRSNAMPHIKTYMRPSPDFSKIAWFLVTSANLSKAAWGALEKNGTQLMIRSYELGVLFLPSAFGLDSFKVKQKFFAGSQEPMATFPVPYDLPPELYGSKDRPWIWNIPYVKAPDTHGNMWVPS
#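 Here, a 5' biotin and 3' phosphotyrosine-FITC DNA oligonucleotide reports Tdp1 activity: intact substrate bridges AlphaScreen beads, while cleavage leaves a 3' phosphate and drops signal. All incubations at room temperature.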
# TDP1 cell noCPT – qHTS for Inhibitors of human tyrosyl-DNA phosphodiesterase 1 (TDP1): qHTS in cells in absence of CPT. 15% of 420,000 active. DT40 Tdp1-/- hTDP1 cells, no CPT, ATP luminescence, 48 h. Potency, µM (doses to about 46.2 µM), without a hit: top-dose activity change, negative = growth inhibition, actives largely listed as inhibitors; note: potency is the fitted concentration of half-maximal effect; nearly all actives have a fitted effect of over 55% in size
#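 Readout: luminescence from CellTiter-Glo after 30 min in the dark at RT. Cells: DT40 Tdp1-/- with stable hTDP1, 400/well. Exposure: compounds alone, ≥48 hr, 37 °C.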
# ELG1 repair inh – blocks ELG1-dependent DNA repair in HEK293T cells; AID 504467; Potency, µM (titrated, usually from 46.1 µM), without a hit: at the highest dose activity change, negative = inhibition, most hits filed as inhibitors; 2.3% of 330,000 active; HEK293T ELG1-luciferase reporter, luminescence, 16 h; DNA damage induced by 5-fluorouridine; note: potency is the fitted concentration of half-maximal effect; nearly all actives have a fitted effect of over 55% in size
#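 Cells (2,000 per well) received 5-fluorouridine plus test compound or DMSO and were incubated 16 hr at 37 °C, 5% CO2. Luciferase activity was read by luminescence 30 min after ONE-Glo addition; signal suppression marked inhibition of damage-induced ELG1 function.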
# * = called active by the depositor; ? = inconclusive; . = no result given; [ ] = remark or other dose. Only some compounds are listed: those with a hit (about 19% of all), similar ones and a draw of the others. Unless noted, calls come from the whole dose curve; as a rule, active = well fitted curve in the direction sought with a large enough effect; inconclusive = small, poorly fitted or top-dose-only effect, or another doubt; inactive = no such curve, though single readings can be large; an effect the other way counts as inactive or inconclusive. % is set by controls: 0 for no effect and ±100 for the full control effect.
SMILES,Giardia killer,IL1B secr inh,DT40 TDP1 CPT,TDP1 block,TDP1 cell noCPT,ELG1 repair inh
O=C(Nc1ccc([N+](=O)[O-])cc1)c1ccccc1,-9,-1,-2%,.,-15%,?
COc1ccccc1NC(=O)C1CCC(CNS(=O)(=O)c2ccc3c(c2)CC(C)N3C(C)=O)CC1 (centres undefined),.,.,10µM*,-8%,10µM*,.
Cc1ccc(Cn2c(SCc3ccc(C(=O)NC4CCCCC4)cc3)nc3ccncc32)cc1,.,.,?,8%,21µM*,.
COc1ccc(C2=CC(=O)C[C@H](c3ccc(OC)c(OC)c3)C2)cn1,-5,?,?,1%,?,?
Cc1cccc2cc(CN(CC3CCCO3)C(=S)NCc3ccco3)c(=O)[nH]c12 (centres undefined),5,-9,?,3%,-30%,18µM*
O=C(COC(=O)c1n[nH]c2ccccc12)Nc1ccccc1,-14,-11,8%,0%,-8%,?
CC(=O)Nc1c(C)nn(-c2ccccc2)c1N1CCC(C(=O)Nc2ccc(F)cc2Cl)CC1,.,.,-15%,5%,-28%,.
O=C(CSc1nc(Nc2ccccc2)nc(N2CCOCC2)n1)Nc1ccc(Br)cc1F,12,0,?,6%,18µM*,1%
COc1ccc(CC(=O)Nc2cccc(-c3ccc4nncn4n3)c2)cc1OC,17,30,?,0%,15µM*,7.3µM*
Cc1cccc(/C=C2/S/C(=N/N=C3\CC4CCC3(C)C4(C)C)NC2=O)c1 (centres undefined),1,?,?,10%,21µM*,-22%
Cc1ccc(N(CC(C)C)S(=O)(=O)c2nnc(NC(=O)c3cccs3)s2)cc1,.,.,?,1%,23µM*,.
Cc1cc(N/N=C/c2ccccc2Br)nc2ccccc12,-16,9,?,6%,?,?
COCCCNC(=O)CSc1nc2ccccc2c(=O)n1Cc1ccc2c(c1)OCO2,9,0,-10%,1%,-15%,1%
O=C1CN(C(=O)COC(=O)c2ccc(N3CCCCCC3)c([N+](=O)[O-])c2)c2ccccc2N1,-3,22,3%,0%,-26%,?
O=C(NC1CCCCCC1)C1CCN(S(=O)(=O)c2c(Cl)cccc2Cl)CC1,3,0,23µM*,1%[56.1 µM],23µM*,?
CCOC(=O)C1(Cc2cccc(OC)c2)CCN(Cc2cccc(O)c2)CC1,9,?,-17%,7%,?,?
Cc1cccc(N(CC(=O)NC2CCCC2)C(=O)CCC(=O)Nc2ccccn2)c1,3,-17,-3%,0%[0.0935 µM],2%,-6%
Cc1nc(N2CCN(c3ccccn3)CC2)c2c(C)c(C(=O)Nc3ccc(Cl)cc3)sc2n1,-5,-58*,?,1%,?,8.2µM*
CSCC[C@H](N)C(=O)N1CCC(C(=O)N[C@H](C(=O)NCc2ccccc2F)C(C)C)CC1,10,0,20%,.,8%,-14%
COc1ccc(N2CCN(C(=O)c3c(C)oc4ncnc(N5CCCCC5)c34)CC2)cc1,.,.,?,6%,15µM*,.
O=C(N/N=C/c1ccccc1Br)c1ccc(CSc2cccc3cccnc23)cc1,4,2,-15%,1%,0%,21µM*
CCCOC(=O)CSc1nc(N)c(C#N)c(-c2ccco2)c1C#N,5,-88*,5%,.,-27%,.
COc1ccc(-n2c(=S)[nH]c3cc(C(=O)NCc4ccco4)ccc3c2=O)cc1OC,-7,12,-20%,-2%,-25%,-13%
CCCCN1CC[C@H]2C=CC[C@@H](C(=O)Nc3ccc(Cl)c(C(F)(F)F)c3)[C@H]2C1=O,-9,-22,?,.,10µM*,.
COc1ccc(C(=O)N2CCCC(c3nc(-c4cccs4)no3)C2)cc1OC (centres undefined),13,7,-4%,4%,-2%,-19%
SMILES,Giardia killer,IL1B secr inh,DT40 TDP1 CPT,TDP1 block,TDP1 cell noCPT,ELG1 repair inh
CC(C)CNC(=O)c1cccc(NC(=O)COc2ccc([N+](=O)[O-])cc2)c1,-5,-8,13µM*,-4%,23µM*,21µM*
O=C(CCN1CCc2ccccc2C1)c1ccc2c(c1)OCCO2,1,0,5.8µM*,-3%,3.7µM*,2%
CN(C)CCCN(C(=O)c1ccc(S(=O)(=O)N(C)Cc2ccccc2)cc1)c1nc2c(F)cccc2s1,29,-96*,?,9%,-7%,2%
CC(C)NC(=O)CCSc1nc(-c2ccc3c(c2)OCO3)cc(C(F)(F)F)n1,.,.,13µM*,-1%,8.2µM*,.
CC(=O)N1CCN(C(=O)CCC(=O)O)CC1,-3,-13,5%,1%,-5%,21%
CC(C)c1nc(N2CCN(C(=O)c3ccccc3)CC2)c(C#N)c2c1COC(C)(C)C2,-4,-22,?,4%,?,?
CCc1noc(C)c1C(=O)N1CCOc2ccc(CN3CCN(c4ccccn4)CC3)cc2C1,.,.,8%[9.04 µM],.,-3%,.
CCOC(=O)c1ccc(NC(=O)c2ccc(-c3cccc(Cl)c3C)o2)cc1,.,.,?,1%[12.3 µM],?,.
CCOc1ccccc1CNC(=O)Cn1nc(C)c2c(C)n(-c3ccc(C)cc3)nc2c1=O,-17,18,?,?,?,2.9µM*
CCCOc1ccc(CNC(=O)c2ccc3c(c2)N(CC)CCS3)cc1,-15,-22,-28%,.,?,-9%
Cc1cc(C(=O)N/N=C/c2cccc([N+](=O)[O-])c2)c(C)n1-c1ccccc1,6,-16,?,3%,23µM*,?
CC(=O)/C(C#N)=C1\NC(=O)C(Cc2ccc(C)c(Cl)c2)S1 (centres undefined),-5,38,10µM*,-1%,2.1µM*,-6%
COc1ccc(NC(=O)CSc2nc(NS(=O)(=O)c3ccccc3)cc(=O)[nH]2)cc1,16,8,-16%,.,3%,-1%
O=C(c1ccc(OC2CCN(C/C=C/c3ccccc3)CC2)cc1)N1CCCCC1,15,?,?,4%,?,-7%
CC(=O)Nc1ccccc1NC(=O)c1ccc(C)cc1C,8,-2,0%,0%,-15%,-3%
COCCNc1ncncc1-c1ccccc1OC,.,.,-27%,.,4%,.
COC(=O)[C@H](Cc1ccccc1)NC(=O)O[C@H]1C(=O)c2cc(OC)ccc2O[C@@H]1c1ccc(OC)c(Br)c1,.,.,.,7%,.,.
COc1ccc(/C=N/NC(=O)c2ccccc2OC)cc1COc1ccccc1[N+](=O)[O-],-21,-11,18µM*,1%,29µM*,13µM*

# Bioassay records from PubChem BioAssay.
